Screen size: about 580,000 compounds; about 6,100 (1.1%) were called active. Another 15% or so got no clear call; they are omitted. The call rests on the fitted dose curve; in most records, active means well fitted inhibition curve with a large enough effect; inconclusive means small, poorly fitted or top-dose-only effect, or another doubt; inactive means no such curve, though single readings can be large or run the other way. The list comes from a sample in which actives are over-represented; it also holds similar structures and randomly drawn compounds. Where a call stands in place of a potency, no number is given.
Target: Polyunsaturated fatty acid lipoxygenase ALOX12 (Homo sapiens) (UniProt P18054)
Assay: Primary qHTS assay for inhibitors of human arachidonate 12S-lipoxygenase (ALOX12): Round 2
Settings: purified 12hLO, xylenol orange hydroperoxide absorbance; series mostly up to 108 µM
Method in brief: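 Purified human 12hLO (150 nM final) in 25 mM Hepes, 0.01% Triton X-100, pH 7.0 was preincubated 15 min at room temperature with compound. Then 40 uM arachidonic acid was added, 30 min. Hydroperoxide was read by Fe-XO absorbance ratio 573/405 nm.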
Potency means the concentration at half of the fitted maximal effect.

Sequence of Polyunsaturated fatty acid lipoxygenase ALOX12 (Homo sapiens) (P18054 whole entry, looked up): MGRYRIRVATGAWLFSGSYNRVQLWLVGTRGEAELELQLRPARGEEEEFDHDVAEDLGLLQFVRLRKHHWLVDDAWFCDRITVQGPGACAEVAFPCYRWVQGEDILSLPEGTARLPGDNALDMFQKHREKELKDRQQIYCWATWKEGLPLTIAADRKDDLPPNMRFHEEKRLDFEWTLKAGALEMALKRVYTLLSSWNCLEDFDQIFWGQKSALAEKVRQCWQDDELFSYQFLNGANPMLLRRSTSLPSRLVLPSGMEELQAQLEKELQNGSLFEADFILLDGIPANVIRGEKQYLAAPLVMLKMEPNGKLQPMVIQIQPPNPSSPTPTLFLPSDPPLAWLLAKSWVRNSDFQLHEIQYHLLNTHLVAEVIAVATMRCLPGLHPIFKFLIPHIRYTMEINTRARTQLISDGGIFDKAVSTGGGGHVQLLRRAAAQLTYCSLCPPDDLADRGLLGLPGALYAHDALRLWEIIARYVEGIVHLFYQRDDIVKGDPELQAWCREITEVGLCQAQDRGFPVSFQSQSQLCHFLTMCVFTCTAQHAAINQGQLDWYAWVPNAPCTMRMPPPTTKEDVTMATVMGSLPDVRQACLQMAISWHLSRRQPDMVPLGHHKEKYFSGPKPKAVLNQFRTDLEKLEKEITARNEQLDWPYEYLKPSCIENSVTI

Structure (SMILES)	Potency
CCOC(=O)CSc1nnc(CNC(=O)c2cccs2)n1-c1ccccc1	inactive
S=C(NN=Cc1ccccn1)Nc1ccccn1	39.8 µM (active)
Fc1ccc(/C=N/N=C/c2ccc(F)cc2F)c(F)c1	inactive
Cn1c(=O)c2c(nc(CN3CCc4ccccc4C3)n2CCCc2ccccc2)n(C)c1=O	inactive
Cc1ccccc1Nc1scc(-c2ccc(Br)cc2)[n+]1-c1ccccc1C	inactive
CC1(C)Cc2sc3c(=O)n(Cc4ccc(Cl)cc4Cl)cnc3c2CO1	inactive
CN(CC(=O)Nc1ccc2c(c1)OC1(CCCCC1)O2)Cc1cccs1	inactive
COc1ccc(/C=C2/C(=O)OCc3cc(OC)c(OC)cc32)c(OC)c1	inactive
Cc1cc2nc(-c3ccco3)c(Cc3cccc(F)c3)n2c(C)c1Br	11.2 µM (active)
CC1=C(C)CC(C(=O)NCCN2CCOCC2)C(C(=O)O)C1 (stereo not given)	inactive
Cc1nnc(SCC(=O)Nc2sc3c(c2C#N)CCCC3)n1CC(C)C	inactive
COc1ccc(N2C(=O)CC(Nc3ccc(F)cc3)C2=O)c([N+](=O)[O-])c1 (stereo not given)	inactive
CCCCCCCCCOc1ccc(C(=O)c2ccccc2)cc1	inactive
COCCN1CCCC(c2[nH]ccc2C(=O)NCCc2c[nH]c3ccccc23)C1 (stereo not given)	inactive
Cc1cc(S(=O)(=O)N2CCCN(C)c3ccccc32)ccc1F	inactive
COc1cccc(CC(=O)N2CCC3(CC2)N=C(c2ccc(Cl)cc2)NO3)c1	inactive
COc1ccc(CC(=O)NC(CCSC)c2nc3ccccc3[nH]2)cc1 (stereo not given)	inactive
COC(=O)c1sc2ncccc2c1-n1c(C)ccc1C	inactive
CN(CC1CCOC1)C(=O)Nc1cc(F)c(F)c(F)c1 (stereo not given)	inactive
Cc1cccc(NC2=NC(c3cccnc3)n3c(nc(C)cc3=O)N2)c1 (stereo not given)	inactive
CN(c1ccccc1)S(=O)(=O)c1ccc(NC(=O)COc2ccccc2)cc1	inactive
COc1ccc(CCn2c(NC3CCCCC3)nc3c2c(=O)[nH]c(=O)n3C)cc1	inactive
N#CC(C#N)=Cc1ccc(-c2cccc(C(=O)O)c2)o1	inactive
CN(C)c1ccc(C=C2C(=O)OC3(CCCC3)OC2=O)cc1	44.7 µM (active)
Cc1oc2cc(OCC(=O)N3CCCCCC3)ccc2c(=O)c1-c1ccc(Cl)cc1	inactive
Cc1cc(C)nc(NS(=O)(=O)c2ccc(N/C=C\C(=O)c3cccs3)cc2)n1	inactive
O=C(CCc1c[nH]c2ccccc12)Nc1ccc(F)cc1	inactive

Structure (SMILES)	Potency
Oc1ccccc1CN1C[C@H](O)C[C@H]1c1nc(Cc2ccc(F)cc2Cl)no1	inactive
COc1ccc(/C=N/OCc2ccccc2C#N)c(OC)c1	inactive
Cc1ccc(N2NC(=O)/C(=C/C=C/c3ccco3)C2=O)cc1C	39.8 µM (active)
CCOC(=O)Cn1c(=O)n(-c2ccccc2OC)c2nc(-c3cccc(F)c3)nc(C(N)=O)c21	11.2 µM (active)
CC(=O)NC1(C)CCN(Cc2cccc(-c3ccc(C(=O)c4ccccc4)cc3)c2)C1 (stereo not given)	39.8 µM (active)
O=C(CSc1nncn1-c1ccccc1F)Nc1ccccc1C(=O)Nc1ccccc1	inactive
CCc1ccc(-c2csc(NC(=O)c3nn(CC)c(=O)c4ccccc34)n2)cc1	inactive
COc1c(O)cc2oc(-c3ccc(O)c(O)c3)cc(=O)c2c1O	31.6 µM (active)
COc1cc(C2CC(=O)N3CN(Cc4ccccc4)CSC3=C2C#N)ccc1OCc1ccccc1 (stereo not given)	14.1 µM (active)
COCCn1nc2n(c1=O)CCN(S(=O)(=O)c1ccc(Cl)s1)CC2	inactive
O=C(NNC1CC(=O)N(c2cccc(Cl)c2)C1=O)c1cccnc1 (stereo not given)	inactive
CSCC[C@H](NC(=O)CSc1cc(Cl)ccc1Cl)c1nc2ccccc2[nH]1	44.7 µM (active)
N#CC1(NC(=O)COC(=O)Cc2n[nH]c(=O)c3ccccc23)CCCCC1	inactive
CN(C)C(=O)c1ccc(OCc2coc(-c3ccccc3)n2)cc1	inactive
O=C(N/N=C/C=C/c1ccccc1)C1CC1(c1ccccc1)c1ccccc1 (stereo not given)	inactive
COCCNC(=S)Nc1cc(S(=O)(=O)N2CCOCC2)ccc1N1CCCCC1	31.6 µM (active)
CSc1nnnn1-c1ccc(C(=O)Nc2ccccc2F)cc1	inactive
O=C(c1cn[nH]c1)N1CC2(CN(Cc3cccc(Cl)c3)CC2COc2ccccc2)C1 (stereo not given)	inactive
O=C(O)COc1ccc2c(=O)c(Oc3ccc(Cl)cc3)coc2c1	12.6 µM (active)
N#Cc1ccccc1COC(=O)c1ccc(Br)cc1	inactive
COc1ccc(C(=O)N2CCC([C@@H]3CNC[C@H]3CO)CC2)cc1OC	inactive
Cc1cc(C)c(-c2csc(NC(=O)Cn3ncc4ccccc4c3=O)n2)c(C)c1	inactive
N#CCCn1cc(C(=O)CN2C(=O)NC3(CCOc4ccccc43)C2=O)c2ccccc21 (stereo not given)	inactive
CC(=O)Nc1ccc(S(=O)(=O)N2CCN(c3ccccc3)CC2)cc1	inactive
O=C(Oc1ccc2cc(-c3ccccc3)c(=O)oc2c1)N1CCOCC1	inactive
O=C(CSc1ncnc2sccc12)c1ccc2c(c1)OCCCO2	inactive
CCOc1ccc2[nH]c(=S)sc2c1	35.5 µM (active)

Structure (SMILES)	Potency
Cc1ccc(Nc2nnc(SCC(=O)c3ccc(Cl)s3)s2)cc1C	inactive
CCc1ccc(N/C(N)=N/c2nc(C)cc(C)n2)cc1	inactive
Cc1cc(C)c(NS(=O)(=O)c2ccc(S(=O)(=O)N3CCCC3)cc2)c(C(=O)O)c1	39.8 µM (active)
c1ccc(-c2noc(-c3ccco3)n2)cc1	inactive
Cc1cc(C)cc(C(=O)NC2C(=O)N3C(C(=O)O)=C(CSc4nnc(C)s4)CSC23)c1 (stereo not given)	39.8 µM (active)
COc1ccc(-c2nn(-c3ccccc3)cc2C(=O)NCC(C(C)C)N2CCOCC2)cc1 (stereo not given)	inactive
CCCCOCCCNC(=O)c1cccc(C#N)c1	inactive
CC(C)c1ccc(C2/C(=C(\O)c3ccc4c(c3)OCCO4)C(=O)C(=O)N2c2nccs2)cc1 (stereo not given)	0.794 µM (active)
Cc1nccn1-c1ccc(NC(=O)[C@H]2O[C@@H](n3ccc(=O)[nH]c3=O)[C@H](O)[C@@H]2O)cc1	inactive
O=C(Nc1ccc(F)c(F)c1)c1nc2ccccc2nc1N1CCOCC1	inactive
CCOC(=O)N1CCN(C(=O)c2ccc(N3C(=O)CCS3(=O)=O)cc2)CC1	inactive
CCCCc1noc(CSc2cc(C(N)=O)c3ccccc3n2)n1	inactive
COc1cc(OC)cc(C(=O)OCC(=O)Nc2c(C)cccc2C(C)C)c1	inactive
O=c1oc2ccccc2cc1S(=O)(=O)c1cccc(Cl)c1	inactive
COc1ccc(CNC(=O)C(C)[C@@H]2CCc3c(C)cc(OCCN4CCOCC4)c(C)c3C2)cc1 (stereo not given in full)	inactive
CN(Cc1cccs1)C(=O)C1CCC1	inactive
COc1ccc(NC(=O)ON=C2c3ccccc3-c3ccccc32)cc1	inactive
FC(F)(F)c1ccccc1-c1nc(-n2ccnc2)c2ccccc2n1	15.8 µM (active)
CCCCCCn1c(NC)nc2c1c(=O)[nH]c(=O)n2C	inactive
COc1cc(/C=C2/NC(=O)NC2=O)ccc1OCc1ccccc1F	inactive
CCC(C)NC(=S)Nc1ccc(C)cc1 (stereo not given)	inactive
C=CCOc1cccc(C2C(C(=O)c3ccc(C)o3)=C(O)C(=O)N2CCN2CCOCC2)c1 (stereo not given)	inactive
Nc1ccc(SCCN2C(=O)c3ccccc3C2=O)cc1	inactive
O=C(COC(=O)c1cnccn1)Nc1cccc2ccccc12	inactive
Cc1cc(C)cc(NC(=O)COc2ncnc3ccccc23)c1	inactive
O=C(CCc1ccccc1)Nc1ccc(Cl)c(C(F)(F)F)c1	inactive
Cc1ccc(-c2c3c(=O)n(C)c(=O)n(C)c3cn2-n2cnnc2)cc1	inactive

Structure (SMILES)	Potency
CCCNC(=O)c1ccc(NC(=O)CCc2ccccc2)cc1	inactive
COc1c(CNCc2cccnc2N2CCOCC2)c(C)nn1C	inactive
COc1ccc(CC/C(C)=N/O)cc1	inactive
COc1ccc(Cl)cc1NC(=O)CCc1ncc(-c2ccc(C)cc2)o1	inactive
CCN(CC)S(=O)(=O)c1ccc(NC(=O)CC2c3ccccc3C=CN2C(C)=O)cc1 (stereo not given)	inactive
O=C(NN=CC=Cc1ccccc1)C(O)C(O)C(=O)NN=CC=Cc1ccccc1 (stereo not given)	inactive
CCCn1nc(C(=O)Nc2ccc(OC)c(S(=O)(=O)N(C)C)c2)c2ccccc2c1=O	inactive
C/C(=N\NC(=O)NC1CCCCC1)c1ccc(OC(F)F)cc1OC(F)F	inactive
O=C(CN1CCN(S(=O)(=O)c2cc(Cl)ccc2Cl)CC1)c1ccc(O)c(O)c1	1.41 µM (active)
COc1ccc(/C=C2/S/C(=N/N=C3\CC4CCC3(C)C4(C)C)NC2=O)cc1 (stereo not given)	inactive
CCC(CC)C(=O)Nc1ccc(S(=O)(=O)Nc2nccs2)cc1	inactive
C/C(=N\NC(=O)c1cc2c(s1)CCC(C)C2)c1cccnc1 (stereo not given)	5.01 µM (active)
CSc1ccccc1NC(=O)Cc1ccc(Br)cc1	inactive
O=C(NCCCNC(=O)c1nc2ccccc2c(=O)[nH]1)c1cccnc1	inactive
COc1ccc(-c2noc(CNC(=O)COc3cccc(C)c3C)n2)cc1OC	inactive
Cn1c(=O)c2c(nc(Cl)n2CC(=O)N(C2CCCC2)C2CCS(=O)(=O)C2)n(C)c1=O (stereo not given)	inactive
COc1ccc(-n2c(-c3ccc(OC)c(OC)c3)n[nH]c2=S)cc1	17.8 µM (active)
C=CCSc1nc2c(c(=O)[nH]c(=O)n2C)n1Cc1cccc(C)c1	inactive
O=C(NCCCN1CCN(Cc2ccccc2)CC1)c1ccccc1C(F)(F)F	inactive
CCOc1ccc(OCC)c(NS(=O)(=O)c2ccc3[nH]c(=O)ccc3c2)c1	inactive
CCOc1ccc(-n2c(N)c(C(=O)NCC3CCCO3)sc2=S)cc1 (stereo not given)	inactive
CNC(=O)[C@@H](Cc1ccccc1)N1CCC[C@H]1C(=O)N1CCC1	22.4 µM (active)
O=C(CN1CCN(C/C=C/c2ccccc2)CC1)Nc1ccc(F)cc1F	inactive
CC[n+]1c(C)n(-c2ccccc2)c2ccc(NC(C)=O)cc21	39.8 µM (active)

From PubChem BioAssay AID1671190 (National Center for Advancing Translational Sciences (NCATS), 2021)
